From PubChem BioAssay (Tox21)
Results filed as inconclusive are left out. A number with no mark means an inactive call. The call rests on the fitted dose curve.

Assay: qHTS assay to identify small molecule agonists of the progesterone receptor (PR) signaling pathway - cell viability counter screen (AID 1346799); further: nearly all actives have a fitted effect of over 45% in size
Conditions: PR-UAS-bla HEK293T viability, CellTiter-Glo luminescence, 16 h; series mostly up to 92.4 µM; activity change, negative = cytotoxicity: at the top concentration
Procedure, shortened: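 Here, 3,000 PR-UAS-bla HEK293T cells per well were treated with compounds for 16 hr after a 6 hr preincubation at 37C and 5% CO2; cell viability is the CellTiter-Glo luminescence signal.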
On the % scale 0 is the no-effect control and ±100 the full control effect.

Structure (SMILES) | activity change, negative = cytotoxicity
CN1CCN(C2=Nc3cc(F)ccc3Cc3ccccc32)CC1 | -14.5% [at 42.5 µM]
OCc1ccccc1O | -7.88% [at 42.5 µM]
O=C(O)[C@@H](O)[C@H](O)[C@H](O)[C@@H](O)C(=O)O | 6.32% [at 42.5 µM]
CC(=O)OC(C)OC(C)=O | 20.8%
C/C(=N\O)[C@@H](C)NCC(C)(C)CN[C@H](C)/C(C)=N/O | 21% [at 42.5 µM]
O=C1CCCCCCCCCCC(=O)OCCO1 | 3.61%
CC(CNC1CCCCC1)OC(=O)c1ccccc1 (stereo not drawn) | 2.71% [at 42.5 µM]
Cc1onc(-c2ccccc2)c1C(=O)Cl | 14.1% [at 42.5 µM]
C=CCCC=C | 16.7%
CCOC(=O)NCCC[Si](OCC)(OCC)OCC | 8.4%
OCc1c2ccccc2cc2ccccc12 | 15.2%
O=C(C(Cl)Cl)N1CCOC12CCCCC2 | 0.0407%
CN1CCN(c2c(F)cc3c(=O)c(C(=O)O)cn(CCF)c3c2F)CC1 | 3.65% [at 42.5 µM]
NCCCN1CCN(CCCN)CC1 | 1%
COC(=O)c1ccc(OC)cc1 | -3.49%
CCOC(=O)c1cc(=O)c2c(OCC(COc3cccc4oc(C(=O)OCC)cc(=O)c34)OC(=O)[C@@H](N)CCCCN)cccc2o1 | 0% [at 42.5 µM]
CC(C)=CCC[C@](C)(O)[C@@H]1CC=C(C)CC1 | 9.09%
O=CCCc1ccccc1 | -8.68%
C=C(C)C(=O)OCCOP(=O)(O)O | 4.65%
C[C@]12C(=O)OC(=O)[C@H]1[C@H]1C=C[C@@H]2C1 | -15.3%
Cc1ccc([N+](=O)[O-])c(N)c1 | -30%
O=C(O[C@@H](C(=O)O)[C@@H](OC(=O)c1ccccc1)C(=O)O)c1ccccc1 | 4.2%
CCOC(=O)C1CC(=O)C(=C(O)C2CC2)C(=O)C1 (stereo not drawn) | 0.886%
